Test results as given in PubChem BioAssay (EPA / NIEHS).
Active and inactive are the calls of the source. Rule for the calls: active = hit-call score of the fitted dose curve at least 0.9, where 1 is the maximum; inactive = score below 0.9.

Key:
[1] = read-out: Fatty acid synthase (Homo sapiens) (UniProt P49327); assay: LTEA_HepaRG_FASN: Life Technologies and Expression Analysis (LTEA) Assay for Fatty Acid Synthase (FASN) using HepaRG (AID 2283448); conditions: mRNA level, 48 h; actives raise or lower the signal
How it was run: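 Cells were plated, cultured 48 h, switched to serum-free induction medium, then dosed in duplicate (max 100 uM, half-log dilutions, 0.5% DMSO) for 48 h. RNA was then isolated and FASN quantified by qRT-PCR.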

[2] = read-out: Cyclin D2 (CCND2), CCND2 (gene 894); assay: LTEA_HepaRG_CCND2: Life Technologies and Expression Analysis (LTEA) Assay for Cyclin D2 (CCND2) using HepaRG (AID 2283449); conditions: mRNA level, 48 h; actives raise or lower the signal
How it was run: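 CCND2 transcript levels, quantified by qRT-PCR and normalised to three housekeeping genes, were fitted bidirectionally against 0.5% DMSO. HepaRG cultures were dosed 48 h in duplicate with an 8-point half-log series up to 100 uM.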

[3] = read-out: Cyclin Dependent Kinase Inhibitor 1A (CDKN1A), CDKN1A (gene 1026); assay: LTEA_HepaRG_CDKN1A: Life Technologies and Expression Analysis (LTEA) Assay for Cyclin Dependent Kinase Inhibitor 1A (CDKN1A) using HepaRG (AID 2283450); conditions: mRNA level, 48 h; actives raise or lower the signal
How it was run: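 Differentiated human HepaRG cells, pre-cultured 48 h, were exposed in duplicate for 48 h in serum-free induction medium to eight half-log concentrations up to 100 uM (0.5% DMSO). CDKN1A mRNA was measured by qRT-PCR, normalized to ACTB/GAPDH/POLR2A, bidirectionally fitted versus DMSO.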

[4] = read-out: Cyclin D1 (CCND1), CCND1 (gene 595); assay: LTEA_HepaRG_CCND1: Life Technologies and Expression Analysis (LTEA) Assay for Cyclin D1 (CCND1) using HepaRG (AID 2283451); conditions: mRNA level, 48 h; actives raise or lower the signal;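 for AC50: TaqMan qRT-PCR transcript level normalised to ACTB GAPDH and POLR2A housekeeping genes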
How it was run: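 Differentiated human HepaRG cells in serum-free induction medium were exposed 48 h to eight half-log concentrations up to 100 uM in 0.5% DMSO; mRNA quantified by TaqMan qRT-PCR, normalized to ACTB, GAPDH, POLR2A, fitted bidirectionally versus DMSO.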

[5] = read-out: catalase (CAT), CAT (gene 847); assay: LTEA_HepaRG_CAT: Life Technologies and Expression Analysis (LTEA) Assay for catalase (CAT) using HepaRG (AID 2283452); conditions: mRNA level, 48 h; actives raise or lower the signal;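 for AC50: TaqMan qRT-PCR signal normalized to ACTB GAPDH and POLR2A housekeeping genes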
How it was run: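 Expression of CAT was quantified by TaqMan qRT-PCR with ACTB/GAPDH/POLR2A normalization after 48 h chemical exposure of HepaRG. Eight-point half-log series, top 100 uM, in 0.5% DMSO; gain or loss fitted against vehicle.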

[6] = read-out: flavin-containing dimethylaniline monooxygenases 3 (FMO3), FMO3 (gene 2328); assay: LTEA_HepaRG_FMO3: Life Technologies and Expression Analysis (LTEA) Assay for flavin-containing dimethylaniline monooxygenases 3 (FMO3) using HepaRG (AID 2283453); conditions: mRNA level, 48 h; actives raise or lower the signal
How it was run: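 FMO3 transcript quantified by TaqMan qRT-PCR against three housekeeping genes after 48 h chemical exposure of HepaRG cells. Eight-point half-log series, top 100 uM, 0.5% DMSO vehicle; phenobarbital 1mM induction control; up- or down-regulation fitted.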

[7] = read-out: Cytochrome P450 (CYP1A1), CYP1A1 (gene 1543); assay: LTEA_HepaRG_CYP1A1: Life Technologies and Expression Analysis (LTEA) Assay for Cytochrome P450 (CYP1A1) using HepaRG (AID 2283454); conditions: mRNA level, 48 h; actives raise or lower the signal
How it was run: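 Differentiated HepaRG cells in serum-free induction medium were exposed in duplicate for 48 h to eight half-log concentrations up to 100 uM in 0.5% DMSO. CYP1A1 mRNA was quantified by TaqMan qRT-PCR, normalized to ACTB, GAPDH and POLR2A.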

[8] = read-out: CFLAR gene, CFLAR (gene 8837); assay: LTEA_HepaRG_CFLAR: Life Technologies and Expression Analysis (LTEA) Assay for CFLAR gene using HepaRG (AID 2283455); conditions: mRNA level, 48 h; actives raise or lower the signal
How it was run: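 Transcript level by qRT-PCR (normalized to ACTB, GAPDH and POLR2A) after 48 h chemical exposure of HepaRG cells, top concentration 100 uM with half-log steps, 0.5% DMSO vehicle, duplicates; fitted bidirectionally against DMSO baseline.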

[9] = read-out: Forkhead box O1 (FOXO1), FOXO1 (gene 2308); assay: LTEA_HepaRG_FOXO1: Life Technologies and Expression Analysis (LTEA) Assay for Forkhead box O1 (FOXO1) using HepaRG (AID 2283456); conditions: mRNA level, 48 h; actives raise or lower the signal
How it was run: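 FOXO1 transcript quantified by qRT-PCR after 48 h chemical exposure (top 100 uM, half-log steps, 0.5% DMSO) of HepaRG cells, housekeeping-normalized (ACTB/GAPDH/POLR2A). Changes fitted in both directions relative to vehicle.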

[10] = read-out: growth arrest and DNA damage 45 (GADD45A), GADD45A (gene 1647); assay: LTEA_HepaRG_GADD45A: Life Technologies and Expression Analysis (LTEA) Assay for growth arrest and DNA damage 45 (GADD45A) using HepaRG (AID 2283458); conditions: mRNA level, 48 h; actives raise or lower the signal
How it was run: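 Transcript induction or loss, quantified by TaqMan qRT-PCR against three housekeeping genes, is the read-out. HepaRG cells received chemicals for 48 h across eight half-log concentrations from 100 uM in 0.5% DMSO; gain and loss fitted relative to DMSO.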

[11] = read-out: ABC Transporter (ABCB1), ABCB1 (gene 5243); assay: LTEA_HepaRG_ABCB1: Life Technologies and Expression Analysis (LTEA) Assay for ABC Transporter (ABCB1) using HepaRG (AID 2283460); conditions: mRNA level, 48 h; actives raise or lower the signal
How it was run: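 ABCB1 transcript level measured by TaqMan qRT-PCR against three housekeeping genes after 48 h chemical exposure of differentiated HepaRG cells. Top concentration 100 uM, half-log steps, eight points, 0.5% DMSO vehicle; bidirectional fit relative to DMSO.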

[12] = read-out: growth arrest and DNA damage 45 (GADD45B), GADD45B (gene 4616); assay: LTEA_HepaRG_GADD45B: Life Technologies and Expression Analysis (LTEA) Assay for growth arrest and DNA damage 45 (GADD45B) using HepaRG (AID 2283461); conditions: mRNA level, 48 h; actives raise or lower the signal
How it was run: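 Differentiated HepaRG cells, plated 48 h then switched to serum-free induction medium, were exposed 48 h in duplicate to eight half-log concentrations from 100 uM in 0.5% DMSO; mRNA quantified by qRT-PCR, normalized to ACTB/GAPDH/POLR2A, bidirectional fit versus DMSO.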

[13] = read-out: ABC Transporter (ABCB11), ABCB11 (gene 8647); assay: LTEA_HepaRG_ABCB11: Life Technologies and Expression Analysis (LTEA) Assay for ABC Transporter (ABCB11) using HepaRG (AID 2283463); conditions: mRNA level, 48 h; actives raise or lower the signal
How it was run: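 ABCB11 transcript levels quantified by TaqMan qRT-PCR against three housekeeping genes after 48 h chemical exposure of HepaRG cultures. Concentrations up to 100 uM in half-log steps, 0.5% DMSO vehicle; both induction and suppression scored.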

[14] = read-out: ABC Transporter (ABCC2), ABCC2 (gene 1244); assay: LTEA_HepaRG_ABCC2: Life Technologies and Expression Analysis (LTEA) Assay for ABC Transporter (ABCC2) using HepaRG (AID 2283464); conditions: mRNA level, 48 h; actives raise or lower the signal
How it was run: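 HepaRG cells were plated 48 h, switched to serum-free induction medium, then exposed in duplicate for 48 h to 8 concentrations (top 100 uM, half-log steps, 0.5% DMSO). ABCC2 mRNA was measured by qRT-PCR normalized to ACTB/GAPDH/POLR2A; bidirectional fitting versus DMSO.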

[15] = read-out: Broad substrate specificity ATP-binding cassette transporter ABCG2 (Homo sapiens) (UniProt Q9UNQ0); assay: LTEA_HepaRG_ABCG2: Life Technologies and Expression Analysis (LTEA) Assay for ABC Transporter (ABCG2) using HepaRG (AID 2283465); conditions: mRNA level, 48 h; actives raise or lower the signal
How it was run: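 ABCG2 transcript was quantified by TaqMan qRT-PCR against three housekeeping genes in HepaRG cells. Cells were treated in duplicate for 48 h across an 8-point half-log series up to 100 uM, with 0.5% DMSO vehicle. Gain or loss versus DMSO was fit.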

[16] = read-out: ATP-citrate lyase (ACLY), ACLY (gene 47); assay: LTEA_HepaRG_ACLY: Life Technologies and Expression Analysis (LTEA) Assay for ATP-citrate lyase (ACLY) using HepaRG (AID 2283466); conditions: mRNA level, 48 h; actives raise or lower the signal
How it was run: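 ACLY mRNA quantified by qRT-PCR on Fluidigm arrays against three housekeeping genes, after 48 h chemical treatment of HepaRG cells (top concentration 100 uM, half-log steps, 0.5% DMSO vehicle). Up- or down-regulation fitted relative to DMSO.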

[17] = read-out: Peroxisomal acyl-coenzyme A oxidase 1 (ACOX1) gene, ACOX1 (gene 51); assay: LTEA_HepaRG_ACOX1: Life Technologies and Expression Analysis (LTEA) Assay for Peroxisomal acyl-coenzyme A oxidase 1 (ACOX1) gene using HepaRG (AID 2283467); conditions: mRNA level, 48 h; actives raise or lower the signal
How it was run: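 ACOX1 transcript levels were quantified by TaqMan qRT-PCR against three housekeeping genes after 48 h chemical exposure of differentiated human HepaRG cells. Exposure used eight half-log steps topping at 100 uM, 0.5% DMSO vehicle, in duplicate. Bidirectional curve fits were made relative to DMSO.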

[18] = CEETOX_H295R_TESTO: CeeTox H295R High-throughput Steroidogenesis Assay for Testosterone (TESTO) (AID 2283457); conditions: actives raise or lower the signal
How it was run: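 H295R human adrenal cells in DMEM/F12 with ITS+ and Nu-Serum, exposed to chemicals for 48 h. Testosterone in medium measured by MTBE extraction, reverse-phase HPLC-MS/MS; bidirectional fit versus DMSO baseline. MTT viability checked in same wells.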

[19] = read-out: Forkhead box O3 (FOXO3), FOXO3 (gene 2309); assay: LTEA_HepaRG_FOXO3: Life Technologies and Expression Analysis (LTEA) Assay for Forkhead box O3 (FOXO3) using HepaRG (AID 2283459); conditions: mRNA level, 48 h; actives raise or lower the signal
How it was run: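 FOXO3 transcript measured by qRT-PCR (normalized to ACTB, GAPDH, POLR2A) after 48 h exposure of HepaRG cells in serum-free induction medium. Duplicates, eight half-log concentrations up to 100 uM, 0.5% DMSO; gain or loss fitted against DMSO.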

[20] = read-out: ABC Transporter (ABCC3), ABCC3 (gene 8714); assay: LTEA_HepaRG_ABCC3: Life Technologies and Expression Analysis (LTEA) Assay for ABC Transporter (ABCC3) using HepaRG (AID 2283462); conditions: mRNA level, 48 h; actives raise or lower the signal
How it was run: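 HepaRG cells in serum-free induction medium were exposed for 48 h in duplicate to 8-point half-log concentrations topping at 100 uM in 0.5% DMSO. ABCC3 mRNA was measured by qRT-PCR normalized to ACTB, GAPDH and POLR2A, with bidirectional fitting versus DMSO.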

Measured: AC50

Sequence of Broad substrate specificity ATP-binding cassette transporter ABCG2 (Homo sapiens) (Q9UNQ0 whole entry, looked up): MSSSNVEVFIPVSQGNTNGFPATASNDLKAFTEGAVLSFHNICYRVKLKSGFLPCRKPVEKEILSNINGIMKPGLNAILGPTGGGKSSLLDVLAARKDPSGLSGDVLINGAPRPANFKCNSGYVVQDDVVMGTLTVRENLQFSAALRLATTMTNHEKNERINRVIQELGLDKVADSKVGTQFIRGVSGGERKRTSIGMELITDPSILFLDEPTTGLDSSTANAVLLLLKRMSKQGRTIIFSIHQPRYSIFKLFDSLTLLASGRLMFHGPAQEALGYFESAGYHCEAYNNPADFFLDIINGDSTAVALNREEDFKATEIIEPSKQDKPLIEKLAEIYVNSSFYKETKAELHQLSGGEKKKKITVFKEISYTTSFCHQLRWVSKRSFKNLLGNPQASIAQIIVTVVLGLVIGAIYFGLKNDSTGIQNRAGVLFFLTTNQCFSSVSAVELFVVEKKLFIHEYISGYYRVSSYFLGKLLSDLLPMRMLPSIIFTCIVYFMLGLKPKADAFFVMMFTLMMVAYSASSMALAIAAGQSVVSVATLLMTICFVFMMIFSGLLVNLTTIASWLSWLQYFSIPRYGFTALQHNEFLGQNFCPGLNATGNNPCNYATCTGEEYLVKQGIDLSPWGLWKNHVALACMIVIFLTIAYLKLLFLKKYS
Sequence of Fatty acid synthase (Homo sapiens) (P49327 whole entry, looked up): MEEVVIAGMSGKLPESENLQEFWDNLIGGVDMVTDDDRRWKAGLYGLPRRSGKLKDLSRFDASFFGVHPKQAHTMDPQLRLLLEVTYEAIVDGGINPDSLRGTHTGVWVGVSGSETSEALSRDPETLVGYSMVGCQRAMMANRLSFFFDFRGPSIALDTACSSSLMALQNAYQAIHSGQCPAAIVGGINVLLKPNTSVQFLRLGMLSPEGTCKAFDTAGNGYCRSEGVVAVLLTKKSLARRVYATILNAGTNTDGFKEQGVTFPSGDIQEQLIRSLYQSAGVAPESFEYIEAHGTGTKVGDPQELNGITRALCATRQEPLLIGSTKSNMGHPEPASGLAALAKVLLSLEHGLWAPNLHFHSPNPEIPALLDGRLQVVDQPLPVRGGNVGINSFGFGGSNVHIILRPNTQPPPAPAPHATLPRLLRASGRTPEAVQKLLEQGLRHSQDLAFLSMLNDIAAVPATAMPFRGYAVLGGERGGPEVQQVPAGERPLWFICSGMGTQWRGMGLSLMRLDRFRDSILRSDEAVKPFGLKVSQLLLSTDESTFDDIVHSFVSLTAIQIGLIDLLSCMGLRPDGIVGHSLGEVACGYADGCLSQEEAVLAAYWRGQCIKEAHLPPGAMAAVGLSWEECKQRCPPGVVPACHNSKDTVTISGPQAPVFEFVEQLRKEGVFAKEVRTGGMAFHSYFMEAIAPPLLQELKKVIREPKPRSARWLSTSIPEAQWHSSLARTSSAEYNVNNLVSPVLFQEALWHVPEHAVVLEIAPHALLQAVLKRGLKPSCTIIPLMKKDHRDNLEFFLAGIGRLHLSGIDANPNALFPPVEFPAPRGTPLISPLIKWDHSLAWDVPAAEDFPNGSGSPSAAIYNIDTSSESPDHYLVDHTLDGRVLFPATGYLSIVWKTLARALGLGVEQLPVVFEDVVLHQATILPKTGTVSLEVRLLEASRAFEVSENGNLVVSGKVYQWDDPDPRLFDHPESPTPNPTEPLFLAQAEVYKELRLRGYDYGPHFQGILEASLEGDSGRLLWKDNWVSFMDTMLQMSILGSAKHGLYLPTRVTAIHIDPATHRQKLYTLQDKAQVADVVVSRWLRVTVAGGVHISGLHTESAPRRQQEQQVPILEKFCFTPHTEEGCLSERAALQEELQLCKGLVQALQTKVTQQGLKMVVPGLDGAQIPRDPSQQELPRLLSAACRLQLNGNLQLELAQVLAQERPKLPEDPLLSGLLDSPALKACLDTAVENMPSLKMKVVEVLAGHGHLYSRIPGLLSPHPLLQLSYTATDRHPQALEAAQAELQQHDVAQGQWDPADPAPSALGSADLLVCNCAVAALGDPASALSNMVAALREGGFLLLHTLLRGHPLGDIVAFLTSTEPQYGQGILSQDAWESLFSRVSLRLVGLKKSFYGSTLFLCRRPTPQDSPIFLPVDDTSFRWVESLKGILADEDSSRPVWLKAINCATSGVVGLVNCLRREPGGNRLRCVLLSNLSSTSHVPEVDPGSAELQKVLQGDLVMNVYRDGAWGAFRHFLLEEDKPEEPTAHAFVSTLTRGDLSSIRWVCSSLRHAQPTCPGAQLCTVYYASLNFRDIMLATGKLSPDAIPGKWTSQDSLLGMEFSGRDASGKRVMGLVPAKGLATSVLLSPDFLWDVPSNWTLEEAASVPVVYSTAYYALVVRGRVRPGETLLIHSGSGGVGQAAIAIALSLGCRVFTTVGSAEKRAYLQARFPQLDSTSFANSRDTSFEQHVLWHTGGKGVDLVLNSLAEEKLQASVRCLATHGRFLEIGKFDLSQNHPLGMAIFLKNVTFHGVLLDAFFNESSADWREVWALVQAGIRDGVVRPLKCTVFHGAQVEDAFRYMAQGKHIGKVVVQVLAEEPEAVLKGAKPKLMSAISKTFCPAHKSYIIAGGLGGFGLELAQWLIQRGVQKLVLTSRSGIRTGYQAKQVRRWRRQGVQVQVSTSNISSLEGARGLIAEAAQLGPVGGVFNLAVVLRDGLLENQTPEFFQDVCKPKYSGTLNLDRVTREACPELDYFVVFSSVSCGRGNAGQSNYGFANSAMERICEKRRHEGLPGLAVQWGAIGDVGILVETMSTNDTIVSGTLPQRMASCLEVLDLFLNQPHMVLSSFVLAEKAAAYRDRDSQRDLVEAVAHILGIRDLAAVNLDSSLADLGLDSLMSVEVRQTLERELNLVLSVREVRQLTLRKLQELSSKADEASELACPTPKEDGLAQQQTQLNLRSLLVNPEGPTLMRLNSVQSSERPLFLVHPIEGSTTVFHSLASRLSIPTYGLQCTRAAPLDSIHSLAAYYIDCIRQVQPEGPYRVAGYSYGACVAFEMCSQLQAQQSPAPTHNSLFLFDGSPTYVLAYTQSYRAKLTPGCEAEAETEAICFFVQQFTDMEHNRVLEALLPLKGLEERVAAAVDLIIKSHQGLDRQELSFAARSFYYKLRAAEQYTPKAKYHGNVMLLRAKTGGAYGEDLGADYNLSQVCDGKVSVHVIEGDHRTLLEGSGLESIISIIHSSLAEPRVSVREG

OCCNCCO
active: [1] 9.92 µM | [5] 50 µM | [13] 60.5 µM
not listed: [18] | [19] | [20]
inactive: all other assays above

C=CCc1cc(S(=O)(=O)c2ccc(O)c(CC=C)c2)ccc1O
active: [1] 81.4 µM | [4] 88.2 µM | [5] 71.6 µM | [6] 76.9 µM | [9] 79.6 µM | [19] 84.9 µM | [11] 89.1 µM | [13] 81.6 µM | [14] 50 µM | [17] 79.8 µM
inactive: [3] | [7] | [8] | [18] | [10] | [12] | [20] | [15] | [16]

CCCCC(CC)C(=O)OCCOCCOCCOC(=O)C(CC)CCCC (centres undefined)
not listed: [2] | [20]
inactive: all other assays above
